# Shown is part of a subset that was picked to be rich in hits.
# TDP1 cell noCPT: qHTS for Inhibitors of human tyrosyl-DNA phosphodiesterase 1 (TDP1): qHTS in cells in absence of CPT | DT40 Tdp1-/- hTDP1 cells, no CPT, ATP luminescence, 48 h | Potency, µM (doses to about 46.2 µM), inactives show at the top dose activity change, negative = growth inhibition, actives largely listed as inhibitors | 420,000 compounds, 15% hits | AID 686978, 2013; further: potency means the concentration at half of the fitted maximal effect; nearly all actives have a fitted effect of over 55% in size
#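 No-CPT arm: Tdp1-/-;hTDP1 DT40 cells (400/well) plus compounds, incubated ≥48 hr at 37 °C. Readout CellTiter-Glo luminescence.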
# HT1080NT lethal: kills 2HG-producing HT-1080-NT fibrosarcoma cells; HT-1080-NT fibrosarcoma viability, CellTiter-Glo ATP luminescence, 48 h; Potency, µM (series often up to 46.1 µM), without a hit: at the highest dose activity, negative = less viability, actives largely listed as cytotoxic; 360,000 compounds, 1.6% hits; AID 686970;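 further: NT is the 2HG producing partner of a matched IDH1 knockdown line; potency means the concentration at half of the fitted maximal effect; 0% = DMSO-treated cells and -100% = media-only wells without cells; nearly all actives have a fitted effect of over 55% in size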
#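 750 cells/well, RPMI + 5% FBS; 2 h settle, compound pin-transfer, 48 h at 37 degrees C. CellTiter-Glo 10 min RT, luminescence. Normalized to DMSO and media-only wells.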
# ALOX12 inh: blocks human arachidonate 12S-lipoxygenase; AID 1671190; 580,000 compounds, 1.1% hits; Potency, µM (top dose mostly 108 µM), for inactives: top-dose activity change, negative = inhibition, usual class: inhibitors; purified 12hLO, xylenol orange hydroperoxide absorbance; further: potency means the concentration at half of the fitted maximal effect
# Target sequence (P18054 whole entry, looked up): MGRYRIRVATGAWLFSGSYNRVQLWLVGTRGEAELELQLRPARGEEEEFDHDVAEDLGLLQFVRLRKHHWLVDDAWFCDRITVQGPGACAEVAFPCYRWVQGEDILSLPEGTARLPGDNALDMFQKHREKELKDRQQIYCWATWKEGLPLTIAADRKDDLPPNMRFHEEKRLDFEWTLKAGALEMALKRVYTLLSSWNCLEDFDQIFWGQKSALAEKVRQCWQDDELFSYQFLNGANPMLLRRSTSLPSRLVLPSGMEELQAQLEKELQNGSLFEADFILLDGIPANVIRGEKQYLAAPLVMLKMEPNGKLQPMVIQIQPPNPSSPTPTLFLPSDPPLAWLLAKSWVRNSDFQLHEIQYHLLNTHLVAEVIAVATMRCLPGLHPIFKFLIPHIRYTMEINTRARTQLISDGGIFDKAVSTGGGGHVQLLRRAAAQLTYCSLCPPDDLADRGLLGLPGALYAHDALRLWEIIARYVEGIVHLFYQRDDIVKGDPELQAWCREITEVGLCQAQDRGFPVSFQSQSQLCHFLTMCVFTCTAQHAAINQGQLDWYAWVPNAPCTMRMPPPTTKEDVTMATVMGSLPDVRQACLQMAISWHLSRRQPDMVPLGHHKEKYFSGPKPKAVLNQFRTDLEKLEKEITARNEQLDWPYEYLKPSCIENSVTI
#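 Purified human 12hLO (150 nM final) in 25 mM Hepes, 0.01% Triton X-100, pH 7.0 was preincubated 15 min at room temperature with compound. Then 40 uM arachidonic acid was added, 30 min. Hydroperoxide was read by Fe-XO absorbance ratio 573/405 nm.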
# IL-1B inflam inh: inhibitors of inflammasome signaling (IL-1 beta secretion) | THP-1 LPS/ATP IL-1B secretion, AlphaLISA, 16 h; stronger effect = lower value | activity change, % at 57.5 µM | 360,000 compounds, 4.7% hits | AID 743279; in the data active means activity change below about -50%; inconclusive means mostly about -30% to -49%
#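 THP-1 cells pretreated 1 hr with compounds (up to 57.5 uM final), then stimulated with LPS (250 ng/mL final) plus ATP (1.25 mM final); secreted IL-1B measured by AlphaLISA after 16 hr, decreased signal indicating inhibition.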
# HT1080 IDH1KD tx: HT-1080 IDH1 knockdown cell toxicity (counter line). 360,000 compounds, 2% hits. AID 686971. Potency, µM (series often up to 46.1 µM), without a hit: at the highest dose activity, negative = toxicity, usual class: cytotoxic. HT-1080 IDH1 knockdown viability, ATP luminescence, 48 h;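 further: potency means the concentration at half of the fitted maximal effect; 0% = DMSO wells and -100% = cell-free medium wells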
#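 Assay cells: HT-1080 with IDH1 knockdown, 750 per well, RPMI/5% FBS. Exposure: 48 h at 37 °C following 2 h pre-incubation. Read: CellTiter-Glo luminescence; fitted concentration-response, curve class assigned.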
# TDP1 cell CPT: growth inhibition of DT40 Tdp1-/-;hTDP1 cells with camptothecin (screen for TDP1 inhibitors); chicken DT40 Tdp1-/-;hTDP1 cells + 20 nM CPT, ATP luminescence, 48 h; 420,000 compounds, 12% hits; AID 686979; Potency, µM (titrated, usually from 46.2 µM), for the others: at the highest dose activity change, negative = growth inhibition, most hits filed as inhibitors; further: potency means the concentration at half of the fitted maximal effect; nearly all actives have a fitted effect of over 55% in size
#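 Chicken DT40 Tdp1-/- cells complemented with human TDP1, 400 cells/well, exposed to compounds plus 20 nM camptothecin for at least 48 h at 37 C; viability read as ATP content by CellTiter-Glo luminescence.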
# * hit, by the source's call; ? = inconclusive; . = not tested or not shown; [ ] = dose if it differs, or a comment. Unless noted, the call rests on the fitted dose curve; in most records, active means well fitted curve in the direction sought with a large enough effect; inconclusive means small, poorly fitted or top-dose-only effect, or another doubt; inactive means no such curve, though single readings can be large; an effect the other way counts as inactive or inconclusive. Unless noted, on the % scale 0 is the no-effect control and ±100 the full control effect.
SMILES,TDP1 cell noCPT,HT1080NT lethal,ALOX12 inh,IL-1B inflam inh,HT1080 IDH1KD tx,TDP1 cell CPT
Cc1noc(/C=C/c2cccs2)c1S(=O)(=O)N1CCC(C(=O)NCCCN2CCCC(C)C2)CC1 (stereo not given),?,-3.0%,-12.1%,-50.9*,-24.7%,?
COc1cc(/C=N\n2nnnc2N)ccc1OCc1ccc(F)cc1,-20.3%,-21.7%,153.3%,-21.2,-25.2%,-8.3%
Cc1csc(NC(C)c2nc3cc(C(F)(F)F)ccc3n2CCOCCO)n1 (stereo not given),-22.6%,4.1%,9.7%,8.1,1.6%,?
COc1ccc(CCN(Cc2ccc(C(C)C)cc2)S(=O)(=O)c2ccc(S(=O)(=O)N(C)C)cc2)cc1OC,?,-11.8%,-17.8%,6.3,-10.4%,?
Cc1ccc2[nH]c(=O)c(CN(CCCO)Cc3nnnn3Cc3ccccc3)cc2c1,11.2µM*,.,.,.,.,?
Cc1ccc(-c2cc(C(=O)N/N=C/c3c[nH]c4ccccc34)n[nH]2)o1,?,-19.2%,7.3%,-23.5,-5.0%,?
CC(=O)N[C@@H](C(=O)O)C(C)C,.,.,-15.7%,.,.,.
O=C(NCc1ccccc1)C(C(=O)c1ccc(F)cc1)n1ccccc1=O (stereo not given),-20.6%,-4.0%,0.0%,-4.2,6.8%,?
Cc1ccc(NC(=O)C(Cc2ccccc2)n2cccc2)c(C)c1 (stereo not given),14.6µM*,.,-8.8%,.,.,14.6µM*
CC(=O)Nc1cccc(C(=O)OCC(=O)c2ccc[nH]2)c1,.,.,10.1%,.,.,.
CCCN(CCC)S(=O)(=O)c1ccc(C(=O)Nc2nnc(-c3cc(OC)cc(OC)c3)o2)cc1,4.61µM*,?,.,4.1,?,5.8µM*
CSc1nccc(-c2sc(SC)c(C#N)c2-c2ccccc2)n1,?,-7.7%,?,154.9,-20.5%,-6.3%
CNC(=O)CSc1ccccc1OC,.,.,-10.1%,.,.,.
CC(CNc1ccccc1O)C(=O)O (stereo not given),25.9µM*,-1.2%,?,-0.9,-43.7%,?
COc1cc(Cl)c(C)cc1NC(=O)c1cnn(-c2ccc(C)cc2)c1-n1cccc1,-7.2%,.,-20.4%,.,.,2.2%
CC(C)COc1ccc(C(=O)NCC2OCCc3ccccc32)cc1 (stereo not given),14.6µM*,.,-18.8%,.,.,?
COCCNC(=O)c1c(N)n(/N=C/c2cccs2)c2nc3ccccc3nc12,16.4µM*,-7.9%,145.0%[57.4 µM],-2.9,-13.1%,?
CC(=O)c1cccc(NC(=O)CCc2nc(CSc3nc4ccccc4o3)no2)c1,.,.,10.7%,.,.,.
CCCCNC(=O)C1CCCN(S(=O)(=O)c2c(C)noc2/C=C/c2cccs2)C1 (stereo not given),13µM*,-7.4%,-5.4%,?,8.8%,?
COc1cc(C(=O)NCCc2ccc3c(c2)OCO3)cc(OC)c1OC,?,2.9%,-2.8%,19.9,1.2%,?
CC1(C(=O)NS(=O)(=O)C2CC2)CCCN(C(=O)Cc2ccc3ccccc3c2)C1 (stereo not given),10.3µM*,?,8.9%,24.7,2.0%,9.2µM*
C=C1C(=O)OC2C[C@@]3(C)CCCC(=C)[C@@H]3CC12 (stereo not given in full),23.7µM*,.,.,.,.,26.6µM*
NC(=S)N1OC[C@@H]2COc3ccc4ccccc4c3[C@@H]21,18.4µM*,?,-12.3%,-93.3*,?,18.4µM*
CC(=O)N1c2ccccc2C2(O)N=C(C)SC12 (stereo not given),?,9.5%,.,0.0,6.6%,16.4µM*
Cc1ccccc1NC(=O)c1cc2c(C)nc3ccccc3c2o1,23.1µM*,11.3%,-5.4%,-17.2,11.5%,?
COc1ccc(NC(=O)Nc2cccn3nc(C)nc23)cc1,.,.,36.6%,.,.,.
O=C(C1=C[C@@H](c2ccc(Br)cc2)C[C@@H](OCCCCO)O1)N1CCN(Cc2ccc3c(c2)OCO3)CC1,?,-14.2%,-21.1%,?,-2.1%,?
Cc1cccc(Cn2c(=O)n3nc(-c4ccccc4)nc3c3ccccc32)c1,18.4µM*,.,-15.8%,.,.,18.4µM*

# High-throughput results from PubChem BioAssay.
